53 compounds from ChEMBL document CHEMBL4513216, “Probing the Open Global Health Chemical Diversity Library for Multistage-Active Starting Points for Next-Generation Antimalarials” (ACS Infect Dis, 2020) can be followed below.

The whole screen tested about 69,000 compounds, of which about 8,600 (12%) showed an effect of 50% or more. The sample as a whole holds a higher share of strong results than the screen did.

The subject of the assay is Plasmodium berghei. Briefly: Screen against P. berghei liver stage (PbLuc), transformed with Luciferase, at 10uM. It is filed as functional, HepG2. The following applies: tested at 10 uM.
In the case of `Cc1nc(-c2nnc[nH]2)sc1C(=O)N1CCCC1c1cccs1` (stereo not drawn), the INHIBITION is reported as -81.2%.
On to `COCCN1CCN(Cc2ccc(C(C)=O)cc2)[C@H]2CS(=O)(=O)C[C@H]21`, for which the INHIBITION is 32.1%.
`Cc1noc([C@@H](C)NCc2ccc(F)cc2)c1C(=O)O`: the INHIBITION is listed as -4.82%.
`Cc1nc(C)c2c(n1)CCN(Cc1ccsc1)CC2`: the INHIBITION is -5.08%.
For `Cc1nn(C)cc1-c1cc(C(F)(F)F)nc(NC2CCCCC2)n1`, the INHIBITION is on record as 58.9%.
Regarding `O=S(=O)(NCc1ccccc1Cn1cncn1)N1CCCCCC1`, the INHIBITION was 34.7%.
Regarding `CC(NCC(F)(F)F)c1ccc(S(C)(=O)=O)c(F)c1` (stereo not drawn), the INHIBITION is reported as -45.3%.
Turning to `CCN1CCN(c2ccc(C(=O)NCc3cc(C)no3)cc2F)CC1`, the INHIBITION is reported as 11.7%.
Regarding `Cn1cccc1C(=O)N1C[C@H]2CN(Cc3cccs3)C[C@H]2C1`, the INHIBITION worked out at 14.9%.
With `Cc1ccc(N2CCC3(CCN(C(=O)C4CCOC4)CC3)CC2)nn1` (stereo not drawn) the figure was -45.8%.
The result for `O=c1[nH]c(N2CCCCC2)nc2c1CCN(Cc1cccnc1)C2` reads 8.72%; that for `Cc1cc(C(=O)Nc2ccc(-c3nnc(N(C)C)o3)cc2)oc1C`, 22.1%.
For `Fc1ccc(CN2CCCC(Cn3cncn3)C2)c2ncccc12` (stereo not drawn), the INHIBITION was -44.8%.
In the case of `O=C(N1CCCC1)N1CCO[C@H]2[C@@H](OCc3cccnc3)CC[C@@H]21`, the INHIBITION is -26.5%.
In the case of `CCn1ccc(NC(=O)CCc2c(C)noc2C)n1`, the INHIBITION was 38.7%.
On to `CCC(NS(=O)(=O)c1ccc(C(=O)NC2CC2)cc1)c1cnn(C)c1` (stereo not drawn), for which the INHIBITION was -10.1%.
Consider `CCc1nc(C)ncc1C(=O)N1CCOC(c2nc(C)n[nH]2)C1` (stereo not drawn), for which the INHIBITION is on record as 23.5%.
The result for `Cc1cc(C(=O)N2Cc3ccccc3OC3(CCOCC3)C2)nc(N)n1` reads 52.9%; that for `O=C(c1cnn2cccnc12)N1CCCC(n2ccnc2)C1` (stereo not drawn), 2.3%.
`CC(C)n1cc(C(=O)NCCCn2ccnc2)c2n[nH]c(=O)c-2c1`: the INHIBITION is -7.57%.
On to `CN(C)c1ccc(NC(=O)NCc2ccc(Cl)s2)cn1`, for which the INHIBITION came out at -21%.
The result for `COc1ccc(Oc2ncccc2NC(=O)N2CCOCC2C)cc1` (stereo not drawn) reads 28.7%; that for `Cn1cccc1C(=O)N1CCC2(CCCN(CC3CCC3)C2=O)C1` (stereo not drawn), 53.6%.
For `O=C(C1CCC1)N1C[C@H]2CC[C@@H](C1)N(S(=O)(=O)c1ccccc1)C2`, the INHIBITION is given as -49.3%.
With `CCc1cnc(N2C[C@H]3CN(Cc4csc(C)n4)C(=O)[C@H]3C2)nc1`, the INHIBITION is listed as 18.5%.
For `Cc1ccc(CN2Cc3cnn(C)c3C(COCC3CC3)C2)o1` (stereo not drawn), the INHIBITION came to 54.4%.
With `Cn1nnc2c1CCN(C(=O)C1CC1)C2COCCN1CCCC1` (stereo not drawn), the INHIBITION is given as -6.23%.
`CCc1nnc(N[C@H](C)c2cccc(OC)c2)o1`: the INHIBITION stood at 8.48%.
As for `CCN(Cc1nccn1C)C1CCN(c2ccccc2)C1=O` (stereo not drawn), the INHIBITION was determined as 42.6%.
Turning to `OCCOc1ccccc1CN1CCCC(O)(CO)C1` (stereo not drawn), the INHIBITION worked out at 66.5%.
Turning to `Cc1c(CC(=O)N2CCSCC2)nnn1-c1cccc(Cl)c1`, the INHIBITION worked out at 3.46%.
With `CN(C)[C@@H]1CCN(C(=O)c2cccn2C)[C@H]1Cc1cnn(C)c1` the figure was 57.9%.
With `Cc1occc1C(=O)N1C[C@H](Oc2ccccn2)[C@H]2OCCC[C@H]21` the figure was 34.9%; with `CCC1CN(C)c2ccccc2CN1C(=O)Nc1ccc(C)cc1` (stereo not drawn), 14%.
The result for `O=C(Cc1ccsc1)N1Cc2nc(CN3CCCCC3)oc2C1` reads 31.5%; that for `CCc1nc(CC(=O)N2CCn3c(C)nnc3C2)cs1`, 27.45%.
On to `NS(=O)(=O)CCNC(=O)C1(c2ccccc2)CC1`, for which the INHIBITION was 19.6%.
With `Cc1ccc(CN2C[C@@H]3CN(c4ncccn4)C[C@@H]3C2)cc1` the figure was 40.8%.
With `OC(COCc1cccs1)CSc1nnc2ccccn12` (stereo not drawn), the INHIBITION turned out to be 56.5%.
With `Cc1cccc(N2CCN(CCNC(=O)C(C)n3cncn3)CC2)c1` (stereo not drawn) the figure was 55.5%.
Regarding `COCCN(C/C=C/c1ccccc1)Cc1nccs1`, the INHIBITION was found to be -12.6%.
For `COc1ncccc1CNC(=O)Nc1ccc(N(C)C)nc1`, the INHIBITION was 15.6%.
For `CNC(=O)[C@@H]1C[C@H]2CN(Cc3nccs3)C[C@H]2N1C`, the INHIBITION is 46.6%.
With `CC(NC(=O)CCn1cccn1)c1cccs1` (stereo not drawn), the INHIBITION amounted to 61.5%.
On to `Cc1ccsc1C(=O)N1CCCC(c2[nH]ncc2S(C)(=O)=O)C1` (stereo not drawn), for which the INHIBITION stood at 17.4%.
`Cc1nn2c(N3CCC(C(N)=O)CC3)cc(-c3ccccc3)nc2c1C`: the INHIBITION is recorded as 61.3%.
With `O=C(c1ccoc1)N1CC[C@H]2[C@H]1CCN2S(=O)(=O)C1CC1`, the INHIBITION was found to be 44.8%.
As to `CC(c1ccncc1)n1cc2nc(N(C)C)[nH]cc-2c1=O` (stereo not drawn), the INHIBITION is -27.5%.
Consider `Cc1cnn(CC2CCCCN2CC(=O)Nc2nc(C)cs2)c1` (stereo not drawn), for which the INHIBITION is reported as 33.8%.
The result for `CC(C)OCCN1CCC(Nc2ncccn2)CC1` reads 55.9%; that for `COc1ccccc1C(=O)Nc1ccc(OC2CCN(C)CC2)cc1`, -25.6%; that for `CCCn1c(NCCc2ccccc2)nc2c(C)nn(C)c2c1=O`, 64.8%.
With `Cc1noc(C)c1-c1ccc(C2CCCN2C(=O)c2cccnn2)nc1` (stereo not drawn) the figure was 31.6%.
